According to PubChem BioAssay (NCI):
About 83,000 compounds went through this panel and 20% of them were active in at least one assay; those are over-represented in the sample as a whole.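 Negative percent growth values reflect cell death: -40 means 40% of the cells present at the start died, and -100 means all died.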 Values without a mark were called inactive. Calls of active or inactive are those of the source. How the source made its calls: active means growth percent below 10; inactive means the rest.

system: 786-0 renal; assay: NCI-60 one-dose screen, 48 h (100 = growth as untreated, 0 = no growth, -100 = all killed); conditions: 10 µM unless noted

SMILES | growth
COc1ccc(C2C(C#N)=C(/N=C/c3ccc(Cl)cc3)Oc3c2sc2c(C)cccc32)cc1 (stereo not given) | 39.2%
CN1CC[C@@H]2[C@@]3(C)CC[C@H](O)C(C)(C)[C@@H]3CC[C@@]2(C)[C@]2(C)CC[C@@]3(CO)CCC(C)(C)C[C@@H]3C12 (stereo not given in full) | 80.7%
Clc1ccc2c(N/N=C/c3c[nH]c4ccccc34)ccnc2c1 | -89.8% (active)
O=c1c2cc(-c3ccc(F)cc3F)ccc2n(Nc2ccccc2)c(=O)n1-c1cccc(C(F)(F)F)c1 | 48.2%
NC1[C@H]2CN(c3cnc(C(=O)Nc4cc(F)cc5cccnc45)cn3)C[C@@H]12 (stereo not given in full) | 75.2%
CCOC(=O)c1cccc(NC2=C(Cl)C(=O)c3nc(C)ccc3C2=O)c1 | 103%
O=C(CSc1nnc(-c2cccs2)n1-c1ccccc1)Nc1ccccc1 | 85.1%
CCc1cc2c(cc1Cl)nc1c(=O)[nH]c(=O)nc-1n2CCOCC(C)C | 70.3%
Cc1csc(/N=C(N)/N=C(\N)c2cccc(C#N)c2)n1 | 87.8%
Clc1ccc(CSc2nnc(-c3ccc(Cl)cc3)n2-c2ccccc2)cc1 | 59.7%
C#Cc1nc(C(=O)NCCCCCCC(=O)NO)cs1 | -83.4% (active)
CCCNNC(=O)c1ccc(-c2ccc(NC(=O)CCCCCCC(=O)N[C@H](C(=O)N3C[C@H](O)C[C@H]3C(=O)N[C@@H](C)c3ccc(-c4scnc4C)cc3)C(C)(C)C)cc2)cc1 | 36.9%
CN1CCN(c2ccc(Nc3nc(NCCNC(=O)c4ccccc4)c4sccc4n3)cc2)CC1 | 45.6%
COc1cc2c3c(cc4c5c(ccc4c3c1OC)OCO5)N(CCN(C)C)C2=O | -16.2% (active)
N#Cc1c(-c2cccs2)cc(-c2cnccn2)nc1SCC(=O)N/N=C/c1ccc(Cl)cc1 | 93.9%
COC(=O)c1cccc(NC2=CC(=O)C(C)=C(C)C2=O)c1 | 101%
C#Cc1nc(/C=C/CCCCCCC(=O)NO)cs1 | -87.8% (active)
CC(=O)Nc1nc(C)c(-c2csc(Nc3ccccc3)n2)s1 | 25.7%
CC1=C(C)C(=O)C(Nc2ccc3c(c2)OCO3)=C(Br)C1=O | 103%
N#Cc1cccc(-c2cc(-c3ccc4c(c3)OCCO4)[nH]n2)c1 | 63.4%

SMILES | growth
COc1ccc2c(c1)c(-c1nc(N)nnc1-c1c[nH]c3ccccc13)cn2C | 54.5%
CC1(C)CC[C@]23CC[C@]4(C)[C@H](CC[C@@H]5[C@@]6(C)CC[C@H](N)C(C)(C)[C@@H]6CC[C@]54C)[C@H]2[C@H]1OC3 | -60.4% (active)
Fc1cccc(Cl)c1/C=N/Nc1nc(N/N=C/c2c(F)cccc2Cl)nc(N2CCCCC2)n1 | 28.3%
Cc1ccccc1N1CCN(C2=C(Cl)C(=O)c3ncccc3C2=O)CC1 | 91%
CC(=O)OC[C@@]12Oc3c(cccc3-c3ccc(O)c4c3O[C@]3(COC(C)=O)C(=C4O)C(=O)C[C@H](C)[C@@H]3OC(C)=O)C(O)=C1C(=O)C[C@H](C)[C@@H]2OC(C)=O | 27.7%
COc1ccc(CC(C)=C(c2ccc(OCCN3CCCC3)cc2)c2ccc(OCCN3CCCC3)cc2)cc1 | -79.3% (active)
CNC(=O)c1cc(N2CCc3cc(NC(=O)Nc4ccc(N5CCOCC5)c(C(F)(F)F)c4)ccc32)ccn1 | 27.3%
CN(C)CC(=O)Nc1nc(-c2cccc(NS(=O)(=O)c3cccc4c(N(C)C)cccc34)c2)cs1 | 90.5%
NCCNC(=O)c1cccc(COc2ccccc2NC(=O)c2cc(Cl)c(Cl)[nH]2)c1 | 90.3%
COc1cccc2c1C=CC1(O2)Oc2cccc(OC)c2C=C1C (stereo not given) | 26.9%
COc1ccc(-c2c(C(N)=O)c(N)n(Cc3nc4ccccc4[nH]3)c(=O)c2C#N)c(OC)c1 | 103%
NC1C2CCC1CN(c1cnc(C(=O)Nc3cc(F)cc4cccnc34)cn1)C2 (stereo not given) | 67%
COc1ccc2c(c1)c(-c1nnc(N)nc1-c1c[nH]c3ccc(F)cc13)cn2C | 46%
COc1ccc([C@H]2C(=O)N(c3cc(OC)c(OC)c(OC)c3)[C@@H]2c2ccc(OC)c(O)c2)cc1 | 6.39% (active)
CCOC(=O)c1cnc2c(-c3ccc(Cl)c(Cl)c3)cnn2c1 | 90.8%
Oc1[nH]c2ccc(Cl)cc2c1N=Nc1nc(N=Nc2c(O)[nH]c3ccc(Cl)cc23)nc(N2CCOCC2)n1 | 73.7%
CCC1=Cc2c(OC)cccc2OC12C=Cc1c(OC)cccc1O2 (stereo not given) | 50.1%
CCCC/C(=C\c1ccc(O)c(O)c1)C(=O)NC(Cc1ccccc1)C(=O)C(=O)NCCc1ccc(OC)cc1 (stereo not given) | 104%
CC/C(=C(/c1ccc(Cl)cc1)c1ccc(OCCN)cc1)c1ccccc1 | 87.9%
Cc1ccc(S(=O)(=O)c2nc(-c3ccc(F)cc3)oc2S(C)(=O)=O)cc1 | 80.6%
